# Source: PubChem BioAssay (NCATS)
# Inconclusive results are not listed. Activity calls are given as the source filed them. The call rests on the fitted dose curve; in most records, active means well fitted curve in the direction sought with a large enough effect; inconclusive means small, poorly fitted or top-dose-only effect, or another doubt; inactive means no such curve, though single readings can be large; an effect the other way counts as inactive or inconclusive.
# Experiments:
# [1] = qHTS of pediatric cancer cell lines to identify multiple opportunities for drug repurposing: Primary screen for Saos-2 cells (AID 1347097); further: nearly all actives have a fitted effect of over 40% in size
# Outline: (§1)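 Following a 5-hour attachment period, cells at 500-1,000/well received compounds and were cultured for 48 hours. CellTiter-Glo was added and luminescence read to estimate viable, metabolically active cells.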
# [2] = qHTS of pediatric cancer cell lines to identify multiple opportunities for drug repurposing: Primary screen for BT-12 cells (AID 1347101); further: nearly all actives have a fitted effect of over 25% in size
# Outline: (§2)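 Cells (500-1,000/well) rested 5 h, then received compounds for 48 h; metabolically active cells were measured by CellTiter-Glo luminescence. Final concentrations spanned up to 46 µM (MIPE, 11-point) or 0.59 nM-46 µM (NPC, 8-point) in primary screens, 11-point in follow-ups.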
# [3] = qHTS of pediatric cancer cell lines to identify multiple opportunities for drug repurposing: Primary screen for OHS-50 cells (AID 1347103); further: nearly all actives have a fitted effect of over 40% in size
# Outline: as §2
# [4] = qHTS of pediatric cancer cell lines to identify multiple opportunities for drug repurposing: Primary screen for NB1643 cells (AID 1347099); further: nearly all actives have a fitted effect of over 50% in size
# Outline: as §1
# [5] = qHTS of pediatric cancer cell lines to identify multiple opportunities for drug repurposing: Primary screen for Rh18 cells (AID 1347102); further: nearly all actives have a fitted effect of over 65% in size
# Outline: (§3)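 Viability after 48 h compound treatment at 37C, 500-1,000 cells/well, read as ATP luminescence with CellTiter-Glo. Primary screens used 11-point (MIPE, 0.78 nM-46 µM) or 8-point (NPC, 0.59 nM-46 µM) final concentrations; follow-up screens used 11-point dilutions.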
# [6] = qHTS of pediatric cancer cell lines to identify multiple opportunities for drug repurposing: Primary screen for RD cells (AID 1347104); further: nearly all actives have a fitted effect of over 55% in size
# Outline: as §1
# [7] = qHTS of pediatric cancer cell lines to identify multiple opportunities for drug repurposing: Primary screen for MG 63 (6-TG R) cells (AID 1347105); further: nearly all actives have a fitted effect of over 50% in size
# Outline: as §1
# [8] = qHTS of pediatric cancer cell lines to identify multiple opportunities for drug repurposing: Primary screen for LAN-5 cells (AID 1347100)
# Outline: as §3
# Potency means the concentration at half of the fitted maximal effect.
SMILES,Potency [1],Potency [2],Potency [3],Potency [4],Potency [5],Potency [6],Potency [7],Potency [8]
Cc1ccc2nc(NC(=O)CSc3nc4c(c(=O)n3-c3ccccc3)SCC4)sc2c1,14.8 µM (active),5.44 µM (active),13.7 µM (active),–,–,–,–,–
CCCCOc1c(C(=O)c2c(F)cc(C)cc2F)cnc2n[nH]cc12,3.72 µM (active),–,5.44 µM (active),2.96 µM (active),inactive,18.7 µM (active),11.8 µM (active),–
Cn1c(=O)n(-c2ccc(C(C)(C)C#N)cc2)c2c3cc(-c4cnc5ccccc5c4)ccc3ncc21,0.235 µM (active),–,0.109 µM (active),–,0.209 µM (active),0.332 µM (active),0.0148 µM (active),1.66 µM (active)
CCN(CC)CCCCNc1ncc2cc(-c3cc(OC)cc(OC)c3)c(NC(=O)NC(C)(C)C)nc2n1,–,24.3 µM (active),24.3 µM (active),–,13.2 µM (active),–,inactive,18.7 µM (active)
CC(=O)c1c(C)c2cnc(Nc3ccc(N4CCNCC4)cn3)nc2n(C2CCCC2)c1=O,18.7 µM (active),–,–,–,23.5 µM (active),–,–,18.7 µM (active)
CC(C)=CCCC(C)=CCCC(C)=CCSc1ccccc1C(=O)O,3.72 µM (active),–,1.53 µM (active),–,11.8 µM (active),–,3.72 µM (active),–
Cn1c2ccccc2c2c3c(c4c5ccccc5n(CCC#N)c4c21)CNC3=O,0.935 µM (active),–,5.44 µM (active),–,–,–,14.8 µM (active),5.9 µM (active)
